Laboratory results as given in PubChem BioAssay (EPA / NIEHS).
Activity calls are given as the source filed them. How the source made its calls: active means hit-call score of the fitted dose curve at least 0.9, where 1 is the maximum; inactive means score below 0.9.

Experiment: CEETOX_H295R_OHPREG: CeeTox H295R High-throughput Steroidogenesis Assay for OH-Pregnenolone (OHPREG) (AID 2283434)
Settings: actives raise or lower the signal
Procedure: CEETOX_H295R is a cell-based, multiplexed-readout assay that uses H295R, a human adrenal gland cell line, with measurements taken at 48 hours after chemical dosing in a 96-well plate.CEETOX_H295R_OHPREG is one of 23 assay component(s) measured or calculated from the CEETOX_H295R assay. It is designed to make measurements of hormone induction, a form of inducible reporter, as detected with […] by HPLC-MS-MS technology.Data from the assay component CEETOX_H295R_OHPREG was analyzed into 1 assay endpoint. This assay endpoint, CEETOX_H295R_OHPREG, was analyzed with bidirectional fitting relative to DMSO as the negative control and baseline of activity. Using a type of inducible reporter, gain or loss-of-signal activity using HPLC-MS-MS was used to understand synthesis of 17alpha-hydroxypregnenolone in H295R cell line at 48hr of chemical exposure. To generalize the intended target to other relatable targets, this assay endpoint is annotated to the steroid hormone intended target family, where the subfamily is progestagens.
Cell culture and media preparation procedures were conducted in accordance with OECD Test No. 456 guidelines, with minor modifications. H295R cells (ATCC CRL-2128) were expanded for 5 passages and frozen in batches in liquid nitrogen. Prior to the steroidogenesis assay, H295R cells were thawed and passed at least 4 times. The maximum passage was 10. Cells were maintained in a 1:1 mixture of DMEM/F12 supplemented with 5ml/L ITS+ Premix (BD Bioscience) and 12.5 ml/L Nu-Serum (BD Bioscience). After seeding cells into 96-well plates at 50-60% confluency, cells were allowed to adhere overnight. Prior to chemical testing, culture medium was replaced with 175 uL medium containing 10 uM forskolin to stimulate steroidogenesis for 48 hours. Following prestimulation, forskolin medium was replaced with medium containing test chemical solubilized in DMSO (ensuring a final concentration of 0.1% DMSO). Test chemicals were incubated for 48 hours, then the medium was removed and split into 2 vials containing approximately 75uL each, and stored at -80 C prior to hormone analysis. For steroid quantification, media samples were shipped to OpAns, LLC (Durham, NC) on dry ice, and samples were thawed to room temperature prior to liquid-liquid extraction. Steroid hormones were extracted from media samples using methyl tertbutyl ether (MTBE). An extra derivatization with dansyl chloride was included for estrogen (estrone and estradiol) detection only. Steroid hormones were separated by HPLC, eluted using a reverse phase C18 gradient with electrospray positive ionization, followed by quantification by tandem mass spectrometry (MS/MS). Data were acquired on a MassHunter Workstation Acquisition version B03.01 (Agilent Technologies, Inc.) and processed using MassHunter Quantitative Analysis for QQQ. Accuracy was determined for each hormone analyte from 3 standards to determine upper and lower limits of quantification (ULOQ and LLOQ, respectively) using a 7-point standard curve. Precision and accuracy of the extraction and quantification methods were calculated as the percent relative standard deviation (%RSD) of the spiked standards and percent spiked standard recovered, respectively. The goal was to achieve 100% accuracy (i.e., recover all spiked-in standard at quantification with minimal loss during run time) and good precision (i.e., have %RSD <15% to ensure reproducibility). Test medium was removed following chemical exposure, and cell viability was evaluated in the same wells by MTT. MTT procedures were as follows: after removal of test medium, 500 uL of 0.5 mg/ml of 3-[4,5-dimethylthiazol-2-y]2,5-diphenyltetrazoliumbromide solution was added to the cells. Following a 4-hour incubation at 37 C and 5% CO2 to allow formazan-crystal formation, the MTT solution was removed and blue formazan salt crystals were solubilized using 500uL anhydrous isopropanol with shaking for 20 minutes. […]

| SMILES | outcome | AC50 |
| --- | --- | --- |
| CCCCC(CC)CN1C(=O)C2C3C=CC(C3)C2C1=O (stereo unspecified) | inactive |  |
| CSC(=O)c1cccc2nnsc12 |  | 55.6 µM (active) |
| CC(C)(C)[C@@H](O)[C@@H](Cc1ccc(Cl)cc1)n1cncn1 | inactive |  |
| CCOC(=O)c1ccc(O)cc1 | inactive |  |
| CCCCCOC(=O)COc1cc(N2C(=O)C3=C(CCCC3)C2=O)c(F)cc1Cl | inactive |  |
| c1ccc2[nH]c(-c3cscn3)nc2c1 | inactive |  |
| CCCCOCCOCCOCc1cc2c(cc1CCC)OCO2 |  | 5 µM (active) |
| CCCCOC(=O)[C@@H](C)Oc1ccc(Oc2ccc(C(F)(F)F)cn2)cc1 | inactive |  |
| O=C(Nc1ccc([N+](=O)[O-])cc1Cl)c1cc(Cl)ccc1O | inactive |  |
| CN(C)C(=O)Nc1ccc(Cl)c(Cl)c1 | inactive |  |
| C#C[C@]1(O)CC[C@H]2[C@@H]3CCC4=CC(=O)CC[C@@H]4[C@H]3CC[C@@]21CC |  | 2.42 µM (active) |
| C[C@]12C[C@H](O)[C@H]3[C@@H](CCC4=CC(=O)CC[C@@]43C)[C@@H]1CC[C@@H]2C(=O)CO |  | 16.1 µM (active) |
| CC1(C)C(C=C(Cl)Cl)C1C(=O)OCc1cccc(Oc2ccccc2)c1 (stereo unspecified) | inactive |  |
| c1ccc(Nc2ccccc2)cc1 | inactive |  |
| CC(C)(c1ccc(O)cc1)c1ccc(O)cc1 | inactive |  |
| C=CCOC(Cn1ccnc1)c1ccc(Cl)cc1Cl (stereo unspecified) | inactive |  |
| CCOC(=O)C(C)Oc1ccc(Oc2cnc3cc(Cl)ccc3n2)cc1 (stereo unspecified) | inactive |  |
| CCNc1nc(N)nc(Cl)n1 | inactive |  |
| Oc1ccc(C(c2ccc(O)cc2)C(Cl)(Cl)Cl)cc1 |  | 0.299 µM (active) |
| C#CCOC(=O)[C@@H](C)Oc1ccc(Oc2ncc(Cl)cc2F)cc1 | inactive |  |
| CCN(Cc1c(F)cccc1Cl)c1c([N+](=O)[O-])cc(C(F)(F)F)cc1[N+](=O)[O-] | inactive |  |
| S=C(S)NCCNC(=S)S.[Mn+2].[S-]C([S-])=NCCN=C([S-])[S-].[Zn+2] | inactive |  |
| CC(=O)[C@H]1CC[C@H]2[C@@H]3CCC4=CC(=O)CC[C@]4(C)[C@H]3CC[C@]12C |  | 7.97 µM (active) |
| S=C([S-])NCCNC(=S)[S-].[Mn+2] | inactive |  |
| CCCN(CCC)C(=O)SCC | inactive |  |
| CC(=O)S[C@@H]1CC2=CC(=O)CC[C@]2(C)[C@H]2CC[C@@]3(C)[C@@H](CC[C@@]34CCC(=O)O4)[C@H]12 |  | 0.805 µM (active) |
